One experiment concerns SRMS. Conditions: concentration: 1 μM, replicates: in singlicate, n = 1.
The test system of the next experiment is SRPK1. Particulars: concentration: 1 μM, replicates: in singlicate, n = 1.
For another experiment, the system named is SRPK2. Conditions: concentration: 1 μM, replicates: in singlicate, n = 1.
The subject of another experiment is SRPK3. Particulars: concentration: 1 μM, replicates: in singlicate, n = 1.
In the next experiment the test system is STK16. Conditions: concentration: 1 μM, replicates: in singlicate, n = 1.
A further experiment deals with STK33. Conditions: concentration: 1 μM, replicates: in singlicate, n = 1.
The next experiment relates to STK35. Conditions: concentration: 1 μM, replicates: in singlicate; n = 1.
The subject of another experiment is STK36. Conditions: concentration: 1 μM, replicates: in singlicate, n = 1.
In the next experiment the test system is STK39. Particulars: concentration: 1 μM, replicates: in singlicate, n = 1.
The subject of the next experiment is SYK. Particulars: concentration: 1 μM, replicates: in singlicate, n = 1.

Values joined by “and” are separate entries in the source; they are usually repeats but may differ in a detail not shown here. Equal entries are not always repeated. Where two headings read alike, the source gives them in different places.
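Further: KINOMEscan kinase panel screen.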

Consider `CN1c2ccc(-c3ccc(C(=O)NCCO)cc3)cc2-c2[nH]ncc2S1(=O)=O`, for which the “%Inh” value with SRMS amounted to 0%; in the experiment on SRPK1, 12%; in the experiment on SRPK2 it was 5%; in the experiment on SRPK3, 1%; with STK16 it was 2%; in the experiment with STK33, 9%. In addition, the “%Inh” value amounted to 26% in the experiment on STK35, 30% with STK36, 13% in the experiment with STK39 and 41% with SYK.

`CCn1c(-c2ccncc2)nc2cnccc21` [SB-735216]: the “%Inh” value with SRMS was determined as 16%; in the experiment with SRPK1, 0%; in the experiment with SRPK2 it was 24%; in the experiment with SRPK3, 50%; in the experiment with STK16 it was 0%; in the experiment on STK33 it was 0%. The “%Inh” value with STK35 was 0%; with STK36, 19%; with STK39, 6%; with SYK, 15%.

Take `CSc1nn2c(=O)cc(N3CCOCC3)nc2n1Cc1cccc(Cl)c1Cl` [GSK2347225]: the “%Inh” value with SRMS is listed as 0%; in the experiment on SRPK1 it was 13%; in the experiment with SRPK2, 0%; with SRPK3, 0%; with STK16 it was 14%; in the experiment on STK33, 3%. The “%Inh” value in the experiment on STK35 came out at 65%; with STK36, 28%; in the experiment on STK39, 0%; with SYK, 30%.

Turning to `Nc1nc(-c2ccc3c(N)n[nH]c3c2)cc(N2CCCCC2)n1` [GSK2228768], the “%Inh” value in the experiment with SRMS worked out at 0%; in the experiment on SRPK1, 45%; with SRPK2, 0%; in the experiment with SRPK3, 0%; with STK16, 5%; with STK33, 0%. Also, the “%Inh” value in the experiment with STK35 worked out at 0%; in the experiment with STK36, 0%; in the experiment on STK39 it was 0%; in the experiment on SYK, 8%.

As for `COc1ccc(Nc2nccc(N3CCC(NC(=O)c4cccc(NC(C)=O)c4)C3)n2)cc1` (centres unmarked) [GSK1379732], the “%Inh” value in the experiment on SRMS stood at 9%; in the experiment on SRPK1, 18%; in the experiment with SRPK2 it was 61%; with SRPK3, 0%; in the experiment on STK16 it was 11%; with STK33 it was 2%. In addition, the “%Inh” value with STK35 is recorded as 0%; with STK36 it was 0%; with STK39, 15%; in the experiment on SYK, 18%.

For `Nc1nc(-c2ccccn2)c(-c2ccnc3ccccc23)s1` [GW548057], the “%Inh” value is 0% with SRMS; 0% in the experiment on SRPK1; 58% with SRPK2; 0% in the experiment with SRPK3; 19% in the experiment on STK16; 1% in the experiment on STK33. Further, the “%Inh” value in the experiment on STK35 is listed as 0%; in the experiment with STK36, 0%; in the experiment on STK39, 7%; in the experiment with SYK it was 2%.

As for `CS(=O)(=O)CCNCc1ccc(-c2ccc3ncnc(Nc4ccc(OCc5ccccc5)c(Cl)c4)c3c2)o1.Cl` [GW574783], the “%Inh” value in the experiment on SRMS was found to be 0%; in the experiment with SRPK1 it was 0%; with SRPK2, 0%; in the experiment with SRPK3, 19%; in the experiment on STK16 it was 0%; with STK33, 8%. The “%Inh” value with STK35 is on record as 0%; in the experiment with STK36, 0%; with STK39, 5%; in the experiment with SYK, 0%.

`FC(F)(F)c1ccc(-c2nn3ncccc3c2-c2ccnc(Nc3cccc(C(F)(F)F)c3)n2)cc1` [GW828205]: the “%Inh” value with SRMS turned out to be 30%; in the experiment with SRPK1 it was 0%; with SRPK2, 36%; with SRPK3, 8%; in the experiment on STK16, 14%; with STK33, 5%. Further, the “%Inh” value in the experiment with STK35 is given as 0%; in the experiment on STK36 it was 0%; with STK39, 0%; in the experiment with SYK it was 20%.

On to `Fc1cccc(COc2ccc(Nc3ncnc4cc[nH]c34)cc2Cl)c1`, for which the “%Inh” value in the experiment with SRMS is 0%; in the experiment on SRPK1, 8%; in the experiment on SRPK2 it was 7%; in the experiment on SRPK3, 33%; with STK16, 20%; with STK33, 15%. Further, the “%Inh” value is listed as 0% in the experiment on STK35, 33% in the experiment with STK36, 9% in the experiment on STK39 and 32% in the experiment on SYK.

`COc1cc2c(Nc3cccc(NC(=O)c4ccccc4)c3)ncnc2cc1OCCCN1CCOCC1` [GSK223810]: the “%Inh” value in the experiment with SRMS came to 0%; in the experiment on SRPK1 it was 34%; in the experiment on SRPK2, 0%; in the experiment on SRPK3, 23%; with STK16, 0%; in the experiment with STK33, 4%. The “%Inh” value with STK35 is 5%; with STK36, 9%; in the experiment on STK39, 0%; in the experiment with SYK it was 9%.

Consider `Cn1cc(-c2ccc3c(c2)CCN3C(=O)Cc2cccc(C(F)(F)F)c2)c2c(N)ncnc21` [GSK2606414], for which the “%Inh” value with SRMS is 0%; in the experiment with SRPK1, 24%; in the experiment on SRPK2 it was 0%; in the experiment on SRPK3, 100%; in the experiment on STK16, 11%; in the experiment with STK33 it was 0%. Further, the “%Inh” value in the experiment with STK35 is reported as 0%; with STK36, 0%; with STK39 it was 1%; with SYK, 0%.

For `Cc1ccc(NC(=O)c2cccc(C#N)c2)cc1-c1ccc(C(=O)Nc2ccncc2)cc1` [GSK1398463], the “%Inh” value with SRMS worked out at 0%; in the experiment on SRPK1, 11%; in the experiment on SRPK2 it was 0%; with SRPK3, 12%; in the experiment on STK16, 0%; in the experiment on STK33 it was 0%. In addition, the “%Inh” value is reported as 5% in the experiment with STK35, 0% in the experiment on STK36, 16% with STK39 and 0% in the experiment with SYK.

On to `Fc1cccc(COc2ccc(Nc3ncnc4nn5ccccc5c34)cc2Cl)c1` [GW689066], for which the “%Inh” value in the experiment on SRMS is given as 0%; in the experiment on SRPK1, 2%; with SRPK2, 30%; with SRPK3, 8%; with STK16, 12%; in the experiment with STK33, 0%. For the same molecule, the “%Inh” value is recorded as 0% in the experiment on STK35, 0% in the experiment on STK36, 0% with STK39 and 26% in the experiment on SYK.

Turning to `CCC(CC)(CC)n1cnc2c(N)ncnc21` [SKF-97620], the “%Inh” value turned out to be 22% in the experiment with SRMS; 14% with SRPK1; 20% in the experiment with SRPK2; 22% in the experiment with SRPK3; 2% in the experiment with STK16; 0% with STK33. Moreover, the “%Inh” value in the experiment with STK35 was 0%; in the experiment on STK36, 4%; in the experiment with STK39, 0%; in the experiment with SYK, 11%.

Regarding `O=C(Nc1ccccc1)Nc1ccc(Oc2ccc3nccn3n2)cc1`, the “%Inh” value in the experiment with SRMS worked out at 3%; with SRPK1, 28%; in the experiment with SRPK2, 16%; with SRPK3, 16%; in the experiment on STK16 it was 0%; in the experiment with STK33 it was 9%. Moreover, the “%Inh” value in the experiment on STK35 turned out to be 0%; in the experiment with STK36, 0%; with STK39, 0%; in the experiment on SYK it was 6%.

`O=C(Nc1n[nH]c2nc(-c3ccco3)c(Br)cc12)c1ccc(CN2CCCC2)cc1.O=C(O)[C@H](O)[C@@H](O)C(=O)O` [SB-742352]: the “%Inh” value in the experiment with SRMS amounted to 0%; in the experiment with SRPK1 it was 2%; in the experiment on SRPK2 it was 0%; in the experiment on SRPK3 it was 26%; in the experiment with STK16 it was 0%; in the experiment with STK33 it was 0%. Also, the “%Inh” value in the experiment on STK35 amounted to 26%; in the experiment on STK36, 54%; with STK39, 0%; in the experiment on SYK, 10%.

For the molecule `COc1ccc(-c2nc3n(c2-c2ccncc2)CCC3)cc1` [SKF-104493], the “%Inh” value in the experiment on SRMS (1 µM) is 12% and 13%; with SRPK1 (1 µM), 0% and 1%; in the experiment on SRPK2 (1 µM), 16% and 0%; in the experiment on SRPK3 (1 µM) it was 35% and 0%; in the experiment on STK16 (1 µM), 21% and 9%; in the experiment with STK33 (1 µM), 0% and 8%. The “%Inh” value in the experiment with STK35 is 0%; in the experiment on STK36 (1 µM) it was 35% and 43%; in the experiment with STK39 (1 µM), 0% and 16%; with SYK (1 µM), 1% and 48%.

(Values after article PMC5540273 (PLoS ONE, 2017).)
